# Results filed as inconclusive are left out. The source made the active and inactive calls. The call rests on the fitted dose curve; in most records, active means well fitted activation curve with a large enough effect in the signal ratio in the repeat runs (not every such curve was filed as active); inconclusive means weak or mixed curves, or effect the other way; inactive means flat fitted curve, though single readings scatter; the % refers to the signal ratio.
# Biological target: Estrogen receptor beta (Homo sapiens) (UniProt Q92731)
# Assay: qHTS assay to identify small molecule agonists of the estrogen receptor beta (ER-beta) signaling pathway (AID 1259377)
# Settings: ER-beta-UAS-bla HEK293T, beta-lactamase FRET ratio, 16 h; series mostly up to 92.4 µM; activation: at the top concentration
# Description: U.S. Tox21 Program National Center for Advancing Translational Sciences [NCATS] NIH Chemical Genomics Center [NCGC] U.S. Environmental Protection Agency [EPA] National Institutes of Environmental Health Sciences [NIEHS] National Toxicology Program [NTP] U.S. Food and Drug Administration [FDA] Tox21 Assay Overview: Estrogen receptor (ER), a nuclear hormone receptor, plays an important role in development, metabolic homeostasis and reproduction. Two subtypes of ER, ER-alpha and ER-beta, have similar expression patterns with some uniqueness in both types. Endocrine disrupting chemicals (EDCs) and their interactions with steroid hormone receptors like ER causes disruption of normal endocrine function. To identify the compounds that activate ER signaling, an ER beta-UAS-bla GripTite cell line (Life technologies, Madison, WI, USA) containing a beta-lactamase reporter gene under the control of an Upstream Activator Sequence (UAS) was used to screen Tox21 10K compound library.
# Tox21 Assay Protocol Summary: ER-beta-UAS-bla HEK293T cells were dispensed at 2,000 cells/5 uL of assay medium containing 2% charcoal stripped FBS per well into black wall/clear-bottom 1536-well plates using a Multidrop Combi (ThermoFisher Scientific, Waltham, MA) dispenser. After the assay plates were incubated at a 37C and 5% CO2 for 6 hr, 23 nL of compounds dissolved in DMSO, positive controls or DMSO only was transferred to the assay plate by a Pintool station (Kalypsys, San Diego, CA). The plates were incubated at 37C and 5% CO2 for 16 hr. Then 1 uL of LiveBLAzerTM B/G FRET substrate was added using a BioRAPTR FRD (Flying Reagent Dispenser, Aurora Discovery, San Diego, CA). After the plates were incubated at room temperature for 2 hours, fluorescence intensity was measured by an Envision plate reader (PerkinElmer, Shelton, CT).
# On the % scale 0 is the no-effect control and ±100 the full control effect.
# Estrogen receptor beta (Homo sapiens), sequence (Q92731 whole entry, looked up): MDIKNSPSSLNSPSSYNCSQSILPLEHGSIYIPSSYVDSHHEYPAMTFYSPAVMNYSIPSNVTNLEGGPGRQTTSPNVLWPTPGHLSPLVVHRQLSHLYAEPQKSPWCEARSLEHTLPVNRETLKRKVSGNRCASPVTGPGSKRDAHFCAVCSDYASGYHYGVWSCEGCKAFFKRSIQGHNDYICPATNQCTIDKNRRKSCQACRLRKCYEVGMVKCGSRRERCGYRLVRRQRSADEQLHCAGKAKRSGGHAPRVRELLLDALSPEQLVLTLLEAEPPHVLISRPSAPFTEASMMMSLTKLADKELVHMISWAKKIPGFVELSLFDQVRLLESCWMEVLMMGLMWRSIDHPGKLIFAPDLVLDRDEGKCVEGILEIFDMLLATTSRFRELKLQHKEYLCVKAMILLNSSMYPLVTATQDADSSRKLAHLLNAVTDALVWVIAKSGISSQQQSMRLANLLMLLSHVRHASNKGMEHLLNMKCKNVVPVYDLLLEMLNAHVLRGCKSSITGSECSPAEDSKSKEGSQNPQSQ
row,SMILES,activation
1,C=CC(C)(O)CC/C=C(\C)CC (stereo not given),2.97% (inactive)
2,CCNC(=O)/C=C/c1cccc(Br)c1,1.2% [at 42.5 µM] (inactive)
3,CCCCOC(=O)C(C)OC(=O)CCC (stereo not given),8.95% (inactive)
4,CC(C)(CO)[C@@H](O)C(=O)NCCCO,4.39% [at 42.5 µM] (inactive)
5,Cc1oc(=O)oc1CN1CCN(c2cc3c(cc2F)c(=O)c(C(=O)O)c2n3C(C)S2)CC1 (stereo not given),6.39% [at 42.5 µM] (inactive)
6,Nc1nc(=O)n([C@@H]2O[C@H](CO)[C@@H](O)[C@@H]2F)cc1I,-0.551% [at 42.5 µM] (inactive)
7,Cc1c(C(C)C)c(=O)n(-c2ccccc2)n1C,1.85% [at 42.5 µM] (inactive)
8,O=C(c1ccc2c(c1)C(=O)OC2=O)c1ccc2c(c1)C(=O)OC2=O,6.53% (inactive)
9,Nc1ccc(C(=O)OCC(O)CO)cc1 (stereo not given),-0.115% [at 42.5 µM] (inactive)
10,CN=C(NC#N)NCCSCc1csc(N=C(N)N)n1,2.3% [at 42.5 µM] (inactive)
11,O=C(/C=C/c1ccccc1)NCCO,6.07% [at 42.5 µM] (inactive)
12,SCCSCCS,-0.568% (inactive)
13,CC(C)CCC(=O)CCC(C)C,5.78% (inactive)
14,CCCCCC1Nc2cc(C(F)(F)F)c(S(N)(=O)=O)cc2S(=O)(=O)N1 (stereo not given),-0.53% [at 42.5 µM] (inactive)
15,C=COCCOCCOC=C,-0.0884% (inactive)
16,CCCCC[Si](OCC)(OCC)OCC,8.57% (inactive)
17,Nc1cc(C(=O)O)ccc1Cl,-1.55% (inactive)
18,CCCCCC1CCCC(=O)O1 (stereo not given),4.96% (inactive)
19,C=C[C@@H](C)CCC=C(C)C,5.26% (inactive)
20,CC(C)COC(=O)COc1ccc(Cl)cc1Cl,3.58% (inactive)

row,SMILES,activation
1,C=C(C)C(=O)OC1CC(C)CC(C)(C)C1 (stereo not given),1.52% (inactive)
2,CCOC(=O)C(=O)c1csc(NC=O)n1,7.59% [at 42.5 µM] (inactive)
3,CCCCCN(CCCOC)C(=O)C(CCC(=O)O)NC(=O)c1ccc(Cl)c(Cl)c1 (stereo not given),-3.37% [at 42.5 µM] (inactive)
4,CC(CC(=O)O)CC(C)(C)C (stereo not given),0.693% (inactive)
5,F[Si-2](F)(F)(F)(F)F,0.569% (inactive)
6,Cc1ccccc1C(=O)N1CC/C(=N\OS(=O)(=O)O)c2ccc(Cl)cc21,0.924% [at 42.5 µM] (inactive)
7,Cc1cccc(Nc2ccncc2S(=O)(=O)NC(=O)NC(C)C)c1,7.1% [at 42.5 µM] (inactive)
8,CCCCCCCCCCCCOC(C)=O,0.17% (inactive)
9,Cc1ccccc1C,-0.337% (inactive)
10,CNC(=O)NC,4.6% (inactive)
11,CCN(CCC#N)c1ccccc1,-0.194% (inactive)
12,Cc1cccc(C(=O)O)c1[N+](=O)[O-],10.9% (inactive)
13,Cc1cccc(NC(=S)N(C)C)c1,-5.03% (inactive)
14,CC(C)CCO,-0.0147% (inactive)
15,CC(C)C(=O)c1ccccc1,-0.799% (inactive)
16,CC(=O)Nc1ccc(C)cc1,-0.0876% (inactive)
17,Nc1cc(S(=O)(=O)O)ccc1S(=O)(=O)O,1.44% (inactive)
18,O=[Si]=O,0.254% (inactive)
19,COCCOCCOCCOC,0.36% (inactive)
20,CC(=O)OCCCc1ccccc1,1.94% (inactive)
